Data published in PubChem BioAssay AID1159580 (chemical genetic matrix, 2015).
“And” between values parts separate entries of the source, which are not always exact repeats. Equal values may be shown once. The whole screen tested about 5,500 compounds, of which about 2,000 (36%) were called active. About 18% were inconclusive and are not listed. No stated cut-off is given here; in the data, active means normalized growth mostly below about 0.91 (no sharp cut-off); inconclusive means no clear call, values can overlap the other calls; inactive means mostly above about 0.92. The list shows a part of the results.

Assay: chemical genetic growth profiling, strain panel (AID 1159580);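 further: tested at 20 µM; growth read once vehicle control cultures reached saturation at 30 °C; 1 = growth at the plate median or of vehicle wells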
Conditions: S. cerevisiae deletion strains, growth OD
[1] = locus YAL013W, strain DEP1, stronger effect = lower value
[2] = locus YBR229C, strain ROT2, stronger effect = lower value
[3] = locus YCL061C, strain MRC1, stronger effect = lower value
[4] = locus YDL101C, strain DUN1, stronger effect = lower value
[5] = locus YEL061C, strain CIN8, stronger effect = lower value
[6] = locus YHR030C, strain SLT2, stronger effect = lower value
[7] = locus YJL187C, strain SWE1, stronger effect = lower value
[8] = locus YJR043C, strain POL32, stronger effect = lower value
[9] = locus YJR075W, strain HOC1, stronger effect = lower value
[10] = locus YKL190W, strain CNB1, stronger effect = lower value
[11] = locus YLR039C, strain RIC1, stronger effect = lower value
[12] = locus YNL153C, strain GIM3, stronger effect = lower value
[13] = locus YPL241C, strain CIN2, stronger effect = lower value

Measured: normalized growth

COC(=O)C/C(N)=C(\C#N)C(=O)OC
inactive: [1] 1 | [2] 0.984 | [3] 1.02 | [4] 1.03 | locus YDR150W, strain NUM1, stronger effect = lower value 1.01 | [5] 0.994 | locus YGR078C, strain PAC10, stronger effect = lower value 1.05 | [6] 1.08 | locus YHR087W, strain rtc3, stronger effect = lower value 0.944 | [7] 1.02 | [8] 1.02 | [9] 1.01 | [10] 0.986 | [11] 0.993 | locus YLR058C, strain SHM2 (second series), stronger effect = lower value 0.983 | locus YLR085C, strain ARP6, stronger effect = lower value 0.995 | locus YLR262C, strain YPT6, stronger effect = lower value 0.982 | locus YML094W, strain GIM5, stronger effect = lower value 0.982 | locus YMR219W, strain ESC1, stronger effect = lower value 0.982 | locus YMR263W, strain SAP30, stronger effect = lower value 1.02 | [12] 1.04 | locus YNL298W, strain CLA4 (second series), stronger effect = lower value 0.999 | locus YNL322C, strain KRE1, stronger effect = lower value 1.01 | locus YNR030W, strain Alg12, stronger effect = lower value 1.03 | locus YPL055C, strain LGE1, stronger effect = lower value 0.975 | [13] 1.01 | locus YPR135W, strain CTF4, stronger effect = lower value 1.08

CC(C)=CCc1c2c(c3occ(-c4ccc(O)cc4)c(=O)c3c1O)C=CC(C)(C)O2
0.719 (active) and 0.977 (inactive): locus YJL095W, strain BCK1, stronger effect = lower value
active: [1] 0.718 | locus YAL030W, strain snc1, stronger effect = lower value 0.876 | locus YBL061C, strain skt5, stronger effect = lower value 0.739 | locus YBR009C, strain hhf1, stronger effect = lower value 0.882 | locus YBR023C, strain chs3, stronger effect = lower value 0.747 | locus YBR231C, strain swc5, stronger effect = lower value 0.751 | locus YBR279W, strain paf1, stronger effect = lower value 0.796 | locus YCL011C, strain gbp2, stronger effect = lower value 0.881 | locus YCL016C, strain dcc1, stronger effect = lower value 0.869 | locus YDL035C, strain GPR1, stronger effect = lower value 0.72 | locus YDL074C, strain BRE1, stronger effect = lower value 0.727 | locus YDL134C, strain PPH21, stronger effect = lower value 0.736 | locus YDL192W, strain arf1, stronger effect = lower value 0.859 | locus YDR069C, strain doa4, stronger effect = lower value 0.711 | locus YDR162C, strain NBP2, stronger effect = lower value 0.664 | locus YDR297W, strain sur2, stronger effect = lower value 0.828 | locus YDR318W, strain mcm21, stronger effect = lower value 0.911 | locus YDR388W, stronger effect = lower value 0.917 | [5] 0.869 | locus YER015W, strain faa2, stronger effect = lower value 0.653 | locus YER167W, strain BCK2, stronger effect = lower value 0.896 | locus YFR010W, strain ubp6, stronger effect = lower value 0.895 | locus YGL086W, strain mad1, stronger effect = lower value 0.861 | locus YGL173C, strain kem1, stronger effect = lower value 0.666 | locus YGL248W, strain PDE1, stronger effect = lower value 0.705 | locus YGL253W, strain hxk2, stronger effect = lower value 0.87 | locus YHR013C, strain ard1, stronger effect = lower value 0.755 | locus YHR027C, strain rpn1, stronger effect = lower value 0.614 | locus YHR129C, strain ARP1, stronger effect = lower value 0.769 | locus YHR142W, strain chs7, stronger effect = lower value 0.838 | locus YHR200W, strain rpn10, stronger effect = lower value 0.893 | locus YIL066C, strain RNR3, stronger effect = lower value 0.663 | locus YIL073C, strain SPO22, stronger effect = lower value 0.537 | locus YJL095W, strain BCK1 (second series), stronger effect = lower value 0.834 | locus YJL164C, strain tpk1, stronger effect = lower value 0.77 | locus YJL166W, strain qcr8, stronger effect = lower value 0.811 | locus YJL187C, strain SWE1 (second series), stronger effect = lower value 0.77 | [7] 0.803 | [8] 0.717 | [9] 0.852 | locus YKL160W, strain elf1, stronger effect = lower value 0.868 | [10] 0.772 | locus YLL026W, stronger effect = lower value 0.915 | locus YLR027C, strain aat2, stronger effect = lower value 0.907 | locus YLR058C, strain SHM2, stronger effect = lower value 0.802 | locus YLR221C, strain rsa3, stronger effect = lower value 0.858 | locus YLR268W, strain sec22, stronger effect = lower value 0.841 | locus YLR320W, strain mms22, stronger effect = lower value 0.863 | locus YLR342W, strain FKS1, stronger effect = lower value 0.775 | locus YLR357W, strain rsc2, stronger effect = lower value 0.814 | locus YLR371W, strain rom2, stronger effect = lower value 0.806 | locus YLR418C, strain cdc73, stronger effect = lower value 0.827 | locus YML016C, strain PPZ1, stronger effect = lower value 0.677 | locus YMR058W, strain fet3, stronger effect = lower value 0.429 | locus YNL128W, strain TEP1, stronger effect = lower value 0.643 | [12] 0.835 | locus YNL209W, strain ssb2, stronger effect = lower value 0.51 | locus YNL233W, strain BNI4, stronger effect = lower value 0.787 | locus YOL006C, strain TOP1, stronger effect = lower value 0.389 | locus YOR061W, strain CKA2, stronger effect = lower value 0.733 | locus YOR069W, strain VPS5, stronger effect = lower value 0.87 | locus YOR070C, strain gyp1, stronger effect = lower value 0.812 | locus YOR083W, strain WHI5, stronger effect = lower value 0.866 | locus YOR106W, strain vam3, stronger effect = lower value 0.634 | locus YOR184W, strain ser1, stronger effect = lower value 0.869 | locus YOR265W, strain rbl2, stronger effect = lower value 0.888 | locus YPL051W, strain arl3, stronger effect = lower value 0.658 | locus YPL106C, strain sse1, stronger effect = lower value 0.793 | locus YPR167C, strain met16, stronger effect = lower value 0.913 | strain wtn01, stronger effect = lower value 0.811
inactive: locus YAL021C, strain ccr4, stronger effect = lower value 0.962 | locus YAL026C, strain drs2, stronger effect = lower value 0.911 | locus YBR021W, strain FUR4, stronger effect = lower value 0.913 | locus YBR171W, strain sec66, stronger effect = lower value 1.01 | [2] 0.929 | locus YCL029C, strain bik1, stronger effect = lower value 0.926 | [3] 0.947 | locus YCL069W, strain vba3, stronger effect = lower value 0.987 | locus YCR088W, strain abp1, stronger effect = lower value 1.01 | locus YDL005C, strain med2, stronger effect = lower value 0.995 | locus YDL040C, strain nat1, stronger effect = lower value 0.991 | [4] 0.903 | locus YDL185W, strain tfp1, stronger effect = lower value 0.995 | locus YDR001C, strain nth1, stronger effect = lower value 1.01 | locus YDR101C, strain arx1, stronger effect = lower value 0.953 | locus YDR137W, strain rgp1, stronger effect = lower value 1.01 | locus YDR159W, strain sac3, stronger effect = lower value 1.07 | locus YDR195W, strain ref2 1.14 | locus YDR334W, strain swr1, stronger effect = lower value 0.92 | locus YDR335W, strain msn5, stronger effect = lower value 0.981 | locus YDR392W, strain spt3, stronger effect = lower value 0.78 | locus YDR502C, strain sam2, stronger effect = lower value 0.938 | locus YEL003W, strain gim4, stronger effect = lower value 0.94 | locus YEL037C, strain rad23, stronger effect = lower value 0.958 | locus YEL061C, strain CIN8 (second series), stronger effect = lower value 1.01 | locus YER016W, strain bim1, stronger effect = lower value 0.963 | locus YER110C, stronger effect = lower value 0.989 | locus YER111C, strain swi4, stronger effect = lower value 0.969 | locus YER155C, strain BEM2 (second series), stronger effect = lower value 0.956 | locus YER155C, strain BEM2, stronger effect = lower value 0.98 | locus YGL078C, strain dbp3, stronger effect = lower value 1 | locus YGL167C, strain pmr1, stronger effect = lower value 0.976 | locus YGL227W, strain vid30, stronger effect = lower value 1.01 | locus YGL240W, strain doc1, stronger effect = lower value 1.02 | locus YGR135W, strain pre9, stronger effect = lower value 0.955 | locus YGR252W, strain gcn5, stronger effect = lower value 1.03 | locus YHR079C, strain IRE1 (second series), stronger effect = lower value 1 | locus YHR079C, strain IRE1, stronger effect = lower value 0.992 | locus YHR094C, strain hxt1, stronger effect = lower value 1.01 | locus YIL125W, strain kgd1, stronger effect = lower value 0.982 | locus YIR030C, strain dcg1, stronger effect = lower value 0.995 | locus YJL092W, strain hpr5, stronger effect = lower value 0.977 | locus YJL115W, strain asf1, stronger effect = lower value 1.01 | locus YJL129C, strain trk1, stronger effect = lower value 1.02 | locus YJL134W, strain LCB3, stronger effect = lower value 0.944 | locus YJL154C, strain vps35, stronger effect = lower value 1.01 | locus YJL168C, strain set2, stronger effect = lower value 0.996 | locus YJR066W, strain TOR1, stronger effect = lower value 0.906 | locus YKL009W, strain mrt4, stronger effect = lower value 0.961 | locus YKL068W, stronger effect = lower value 1.01 | locus YKL085W, strain MDH1 (second series), stronger effect = lower value 1.02 | locus YKL085W, strain MDH1, stronger effect = lower value 1.02 | locus YKR001C, strain vps1, stronger effect = lower value 0.927 | locus YKR026C, strain gcn3, stronger effect = lower value 1 | locus YKR091W, strain srl3, stronger effect = lower value 0.98 | locus YLL001W, strain dnm1, stronger effect = lower value 0.937 | locus YLL041C, strain sdh2, stronger effect = lower value 0.982 | [11] 0.863 | locus YLR102C, strain apc9, stronger effect = lower value 1.05 | locus YLR113W, strain HOG1, stronger effect = lower value 0.965 | locus YLR258W, strain gsy2, stronger effect = lower value 0.926 | locus YLR262C, strain YPT6 (second series), stronger effect = lower value 0.881 | locus YLR370C, strain arc18, stronger effect = lower value 0.978 | locus YLR384C, strain iki3, stronger effect = lower value 1 | locus YML032C, strain rad52, stronger effect = lower value 0.987 | locus YML120C, strain ndi1, stronger effect = lower value 0.99 | locus YML124C, strain tub3, stronger effect = lower value 0.994 | locus YMR078C, strain ctf18, stronger effect = lower value 1.03 | locus YMR125W, strain sto1, stronger effect = lower value 1.07 | locus YMR129W, stronger effect = lower value 0.968 | locus YMR205C, strain PFK2, stronger effect = lower value 0.902 | locus YMR223W, strain ubp8, stronger effect = lower value 0.936 | locus YMR231W, strain pep5, stronger effect = lower value 0.948 | locus YMR307W, strain GAS1, stronger effect = lower value 0.724 | locus YNL067W, strain RPL9B, stronger effect = lower value 0.93 | locus YNL071W, strain lat1, stronger effect = lower value 0.943 | locus YNL183C, strain NPR1, stronger effect = lower value 0.908 | locus YNL248C, strain rpa49, stronger effect = lower value 0.951 | locus YNL250W, strain rad50, stronger effect = lower value 0.999 | locus YNL271C, strain bni1, stronger effect = lower value 1.01 | locus YNL298W, strain CLA4, stronger effect = lower value 0.991 | locus YNL307C, strain MCK1, stronger effect = lower value 0.957 | locus YNL322C, strain KRE1 (second series), stronger effect = lower value 1.05 | locus YNR049C, strain mso1, stronger effect = lower value 0.999 | locus YNR052C, strain pop2, stronger effect = lower value 1 | locus YOL012C, strain htz1 0.443 | locus YOL147C, strain pex11, stronger effect = lower value 1 | locus YOR001W, strain rrp6, stronger effect = lower value 0.988 | locus YOR080W, strain dia2, stronger effect = lower value 0.934 | locus YOR136W, strain idh2, stronger effect = lower value 0.996 | locus YOR144C, strain elg1, stronger effect = lower value 1 | locus YOR231W, strain MKK1, stronger effect = lower value 0.991 | locus YOR270C, strain vph1, stronger effect = lower value 0.849 | locus YOR290C, strain snf2, stronger effect = lower value 1 | locus YOR316C, strain cot1, stronger effect = lower value 0.988 | locus YPL078C, strain atp4, stronger effect = lower value 0.985 | locus YPL240C, strain hsp82, stronger effect = lower value 0.957 | [13] 0.936 | locus YPL256C, strain CLN2, stronger effect = lower value 1 | locus YPR119W, strain clb2, stronger effect = lower value 1.02 | locus YPR141C, strain kar3, stronger effect = lower value 1.01 | locus YPR163C, strain tif3, stronger effect = lower value 0.979
0.886 (active) and 0.97 (inactive): [6]
